Assay outcomes (PubChem BioAssay)
eIF4H inh: inhibitors of RNA binding by human eIF4H. 0.94% of 290,000 active. AID 2012. eIF4H fluorescence polarization binding assay. Q15056. inhibition, % at 35 µM;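 note: calls also rest on retests at 20 µM and on dose response follow-up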
PABP FP inh: PABP-poly(A) binding inhibition. PABP-poly(A) RNA binding, fluorescence polarization. inhibition, % at 35 µM. 1% of 290,000 active. AID 2014;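 note: calls also rest on retests at 20 µM and on dose response follow-up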
CRFR2-BP antag: CRF-BP/CRF-R2 complex antagonism. AID 588475. inhibition, % at 11.8 µM. HEK293 CRF-R2/CRF-BP, CRF-induced calcium fluorescence. 0.59% of 350,000 active;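 active = inhibition of the ligand-induced calcium signal above about 50% at the single tested concentration, limit read from the data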
PHOSPHO1 block: inhibitors of human PHOSPHO1 phosphatase | 1.1% of 290,000 active | inhibition, % at 13.3 µM | recombinant PHOSPHO1, absorbance phosphatase assay; in the data active = inhibition above about 60%
Target sequence (Q8TCT1 whole entry, looked up): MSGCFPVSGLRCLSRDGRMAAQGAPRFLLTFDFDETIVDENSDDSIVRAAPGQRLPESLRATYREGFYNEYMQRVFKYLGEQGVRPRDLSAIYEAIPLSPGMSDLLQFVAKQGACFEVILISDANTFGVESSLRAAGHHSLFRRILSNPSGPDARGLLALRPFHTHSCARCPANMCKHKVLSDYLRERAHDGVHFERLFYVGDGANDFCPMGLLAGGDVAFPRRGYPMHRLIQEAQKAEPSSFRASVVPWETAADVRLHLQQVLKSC
PABP1 MLLE inh: inhibitors of microRNA-mediated deadenylation, human PABP1 MLLE binding; P11940; GST-MLLE / FITC-PAM2 fluorescence polarization; inhibition, % at 20 µM; 0.36% of 360,000 active; in the data active = inhibition above about 35%, passing the limit was not always enough;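 note: plate controls were DMSO wells with GST-MLLE for no effect and wells lacking GST-MLLE protein for full effect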
* = called active by the depositor. A selection: hits, their analogues and other compounds. The true share with any hit is near 2.6%. Unless noted, the rule behind the calls is not given here.

For NC(=O)c1ccc(NCC2COc3ccccc3O2)c([N+](=O)[O-])c1 (centres undefined) the results were eIF4H inh -5, PABP FP inh 12, CRFR2-BP antag 92*, PHOSPHO1 block 0 and PABP1 MLLE inh 5.
`Oc1ccc(NC(=S)Nc2ccc(F)cc2)cc1` gave eIF4H inh -7, PABP FP inh -9, CRFR2-BP antag 0, PHOSPHO1 block 24 and PABP1 MLLE inh 14.
For CCc1nc2c(OCc3ccc(Cl)cc3)cccn2c1N(C)C(=O)c1ccc(C)cc1 the results were PABP1 MLLE inh -8.
Screening CC1CCCCC1NC(=O)Cn1cccc1C(=O)c1ccccc1 (centres undefined) returned CRFR2-BP antag -4, PHOSPHO1 block 70* and PABP1 MLLE inh 3.
For O=C(/C=C/c1ccco1)NCC1OCCc2ccccc21 (centres undefined) the results were eIF4H inh 87*, PABP FP inh 41*, CRFR2-BP antag 2, PHOSPHO1 block 42 and PABP1 MLLE inh 11.
`CC(C)[C@H](NC(=O)Cc1ccccc1)C(=O)OCc1cc(=O)n2c(n1)sc1ccccc12` gave eIF4H inh 75*, PABP FP inh 120*, CRFR2-BP antag -1, PHOSPHO1 block 6 and PABP1 MLLE inh -15.
For CCOc1ccc(NC(=O)C[n+]2ccccc2)cc1 the results were eIF4H inh -2, PABP FP inh -7, CRFR2-BP antag 30, PHOSPHO1 block -4 and PABP1 MLLE inh -1.
CCc1ccc(C(=O)CSC2=C(C#N)C(c3ccco3)C(C(C)=O)=C(C)N2)cc1 (centres undefined) was read as eIF4H inh 72*, PABP FP inh 12 and PHOSPHO1 block -68.
For COC(=O)/C(=C(/F)Sc1cc(C)c(O)c(C)c1)C(F)(F)F the results were eIF4H inh 1, PABP FP inh -12, CRFR2-BP antag 16, PHOSPHO1 block 64* and PABP1 MLLE inh 32.
For N#Cc1c(N)sc(=S)c2c1CCCC2 the results were eIF4H inh inconclusive, PABP FP inh inconclusive, CRFR2-BP antag -8, PHOSPHO1 block 99* and PABP1 MLLE inh 48*.
Screening c1ccc(Cc2nn3c(COc4ccccc4)nnc3s2)cc1 returned eIF4H inh -6, PABP FP inh 6, CRFR2-BP antag -74, PHOSPHO1 block 66* and PABP1 MLLE inh 37.
Screening C(=C\c1ccccc1)/CN1CCN(C(c2nnnn2-c2ccc3c(c2)OCCO3)C2CC2)CC1 (centres undefined) returned PABP1 MLLE inh -14.
O=C1/C(=C\c2ccncc2)CCc2ccccc21 was read as CRFR2-BP antag 5 and PABP1 MLLE inh -10.
For O=C(c1ccco1)N1CCN(CCCCN2C(=O)c3ccccc3C2=O)CC1 the results were eIF4H inh 12, PABP FP inh 7, CRFR2-BP antag -1, PHOSPHO1 block 3 and PABP1 MLLE inh 3.
O=C(Nc1nc2ccccc2[nH]1)c1cccc(F)c1 was read as eIF4H inh -9, PABP FP inh 2, CRFR2-BP antag -17, PHOSPHO1 block 27 and PABP1 MLLE inh 3.
Screening O=C(Nc1ccc2c(c1)OCO2)C1Cc2c(-c3ccc4c(c3)OCO4)ccnc2O1 (centres undefined) returned PABP1 MLLE inh 4.
Screening COc1ccc(OCc2nnc(SCC(=O)O)n2N)cc1 returned eIF4H inh -12, PABP FP inh 4, CRFR2-BP antag 16, PHOSPHO1 block 60* and PABP1 MLLE inh -10.
`O=C(NNS(=O)(=O)c1ccc([N+](=O)[O-])cc1)C(=O)Nc1cccc(C(=O)O)c1` gave eIF4H inh 60*, PABP FP inh 9, CRFR2-BP antag 13, PHOSPHO1 block 29 and PABP1 MLLE inh 33.
For CCCCCCS(=O)[C@H]1CS(=O)(=O)C[C@@H]1S(=O)CCCCCC (some centres undefined) the results were eIF4H inh 2, PABP FP inh 2, CRFR2-BP antag 3, PHOSPHO1 block 96* and PABP1 MLLE inh 36.
`COCCNC(=O)c1ccc(CN2CCc3ccccc3C2)cc1` gave eIF4H inh -1, PABP FP inh 27, CRFR2-BP antag 10, PHOSPHO1 block -3 and PABP1 MLLE inh 0.
`Oc1c(C=Nc2ccccc2)sc2ccccc12` gave eIF4H inh inconclusive, PABP FP inh inconclusive, CRFR2-BP antag -43, PHOSPHO1 block 10 and PABP1 MLLE inh -100.
CCCS(=O)(=O)N1CCN=C1SCc1cccnc1 was read as eIF4H inh 1, PABP FP inh -3, CRFR2-BP antag 0, PHOSPHO1 block 3 and PABP1 MLLE inh 40*.
Cc1ccc(S(=O)(=O)N2CCOCC2)cc1NC(=O)CNC(C)c1ccccc1 (centres undefined) was read as CRFR2-BP antag -12 and PABP1 MLLE inh 2.
`CCN(CC)CCNC(=O)c1cccc(NC(=O)C(=O)c2ccccc2NC(C)=O)c1` gave eIF4H inh 2, PABP FP inh -6, CRFR2-BP antag -5, PHOSPHO1 block 7 and PABP1 MLLE inh 15.
Screening Cc1ccc(-c2csc3nnc(SCC(=O)Nc4nsc(-c5ccccc5)n4)n23)cc1 returned eIF4H inh -8, PABP FP inh -14, CRFR2-BP antag -7, PHOSPHO1 block 15 and PABP1 MLLE inh -12.
Screening Cc1ccc(-c2nnc(SCC(N)=O)nc2-c2ccc(C)cc2)cc1 returned eIF4H inh -6, PABP FP inh -2, CRFR2-BP antag -16, PHOSPHO1 block 23 and PABP1 MLLE inh -8.
For O=S1(=O)[C@H]2C[C@@H]3C=C[C@@]2(CN1Cc1ccc(F)cc1)O3 the results were eIF4H inh 11, PABP FP inh 17, CRFR2-BP antag 4, PHOSPHO1 block -2 and PABP1 MLLE inh 0.
For O=C(COc1ccccc1)c1cn(CC(=O)N2CCOCC2)c2ccccc12 the results were eIF4H inh 95*, PABP FP inh 107*, CRFR2-BP antag -20, PHOSPHO1 block 25 and PABP1 MLLE inh -7.
`CCOC(=O)C1(C)CCCN(C(=O)c2ccc3c(c2)CCO3)C1` (centres undefined) gave PABP1 MLLE inh 0.
Cc1cc2c(c(=O)n1Cc1ccco1)C(c1cccnc1)C(C#N)=C(N)O2 (centres undefined) was read as eIF4H inh 124*, PABP FP inh 123*, CRFR2-BP antag 8, PHOSPHO1 block 21 and PABP1 MLLE inh 3.
Screening O=S(=O)(c1ccc(SCCO)nc1)N1CCOCC1 returned CRFR2-BP antag 5 and PABP1 MLLE inh 2.
CC1(OC(=O)CCc2ccccc2)C(=O)C=C2C=C(c3ccc(C#N)cc3)N(CC3CC3)C=C2C1=O (centres undefined) was read as eIF4H inh 34, PABP FP inh 26, CRFR2-BP antag 4, PHOSPHO1 block 31 and PABP1 MLLE inh 19.
Screening O=C1CCCCC1Sc1nnc(-c2ccc3c(c2)OCO3)o1 (centres undefined) returned eIF4H inh 9.7*, PABP FP inh 74*, CRFR2-BP antag -1, PHOSPHO1 block 3 and PABP1 MLLE inh -38.
Screening COc1cccc(NC(=O)C2CCCN(S(=O)(=O)c3ccc(-n4cnnn4)cc3)C2)c1 (centres undefined) returned eIF4H inh 7, PABP FP inh -3, CRFR2-BP antag 86*, PHOSPHO1 block 18 and PABP1 MLLE inh 4.
`COc1ccc(Cl)cc1NC(=O)NC(C)C` gave eIF4H inh -2, PABP FP inh 4, CRFR2-BP antag 27, PHOSPHO1 block 29 and PABP1 MLLE inh -4.
